Screening results as filed in PubChem.
Most compounds without a hit are left out; they make up all but 3.8% or so of the library.
VDR inhibitor: Inhibitors of the vitamin D receptor (VDR): qHTS; AID 504847, 2011; VDR-SRC2-3 peptide fluorescence polarization, 2 h; 0.93% of 400,000 active; Vitamin D3 receptor (Homo sapiens), P11473; Potency, µM, without a hit: max response, negative = inhibition, actives largely listed as inhibitors; further: potency means the concentration at half of the fitted maximal effect; on the % scale 0 is the no-effect control and ±100 the full control effect
Target sequence (P11473 whole entry, looked up): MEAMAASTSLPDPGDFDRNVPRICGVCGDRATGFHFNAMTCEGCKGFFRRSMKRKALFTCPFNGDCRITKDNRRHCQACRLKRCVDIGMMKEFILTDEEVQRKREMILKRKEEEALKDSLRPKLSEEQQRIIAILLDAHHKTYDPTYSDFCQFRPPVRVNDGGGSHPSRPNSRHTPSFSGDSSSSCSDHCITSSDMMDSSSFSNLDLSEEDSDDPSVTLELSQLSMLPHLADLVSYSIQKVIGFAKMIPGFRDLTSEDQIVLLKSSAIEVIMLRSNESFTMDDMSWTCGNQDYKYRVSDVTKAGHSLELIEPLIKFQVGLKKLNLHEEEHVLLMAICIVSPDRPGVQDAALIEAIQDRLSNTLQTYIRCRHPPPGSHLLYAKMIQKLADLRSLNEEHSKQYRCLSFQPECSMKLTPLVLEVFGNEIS
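Fluorescence polarization assay of small-molecule disruption of VDR binding to coregulator peptide SRC2-3. Compounds and controls pin-transferred, then read after 2 h incubation at ambient room temperature.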
KCNH2 3.1 inh: qHTS for Inhibitors of KCHN2 3.1: Mutant qHTS. Potassium voltage-gated channel subfamily H member 2, brain isoform KCNH2 3.1 (human). U2OS KCNH2 3.1, thallium flux FluxOr; hits give low values. activity change, % (tested at about 1.8 µM). 0.95% of 340,000 active;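 active means maximum activity change below -70%; inconclusive means maximum activity change from -70% to -50%; inactive means maximum activity change above -50%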;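 further: thallium influx rate constant from kinetic fluorescence after stimulation buffer; on the % scale 0 is the no-effect control and ±100 the full control effect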
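Kinetic fluorescence (2 min after stimulation buffer) measures Tl+ influx through KCNH2 3.1 expressed by viral transduction in U2OS cells; the rate constant is normalized against DMSO controls serving as positive and negative references.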
PLK1 PBD inh: qHTS for Inhibitors of PLK1-PDB (polo-like kinase 1 - polo-box domain): Primary Screen; Serine/threonine-protein kinase PLK1 (Homo sapiens), P53350; Plk1 PBD binding of FITC phosphopeptide, fluorescence polarization; Potency, µM, inactives show max response, negative = inhibition, actives largely listed as inhibitors; 2.8% of 360,000 active; AID 720504, 2013; further: potency means the concentration at half of the fitted maximal effect; series mostly up to about 57 µM; on the % scale 0 is the no-effect control and ±100 the full control effect; nearly all actives have a fitted effect of over 65% in size
MBNL1 CUG block: qHTS Assay for Inhibitors of MBNL1-poly(CUG) RNA binding | Muscleblind-like protein 1 (Homo sapiens), Q9NR56 | TR-FRET MBNL1-His/biotin-(CUG)12 binding, 665/545 ratio | Potency, µM (series often up to 57.5 µM), without a hit: at the top dose activity change, negative = inhibition, most hits filed as inhibitors | 0.036% of 280,000 active | AID 2675, 2010; active means well fitted inhibition curve with a large enough effect in the signal ratio, with a control signal flat, not every such curve was filed as active; inconclusive means small, poorly fitted or top-dose-only effect, or effect the other way, or a change in a side signal; inactive means no such curve, though single readings can be large or run the other way; the % refers to the signal ratio; further: potency means the concentration at half of the fitted maximal effect; on the % scale 0 is the no-effect control and ±100 the full control effect
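Ratiometric TR-FRET (665 over 545 nm, excitation 340 nm) tracks disruption of MBNL1-His/biotin-(CUG)12 complex after 60 min at room temperature, with compounds at 92 nM to 58 uM final.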
CBFb-RUNX1 inh: qHTS Assay for Compounds Blocking the Interaction Between CBF-beta and RUNX1 for the Treatment of Acute Myeloid Leukemia | Runt-related transcription factor 1 (Homo sapiens) + Core-binding factor subunit beta … | AlphaScreen CBFb-His/RUNX1-biotin binding, biochemical | Potency, µM (doses to about 59.8 µM), without a hit: top-dose activity, negative = inhibition, most hits filed as inhibitors | 230,000 tested, under 10 active | AID 1477, 2009; further: % of control where 0% means no effect
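Room-temperature protein-protein interaction test with 30 nM each of His-tagged CBF-beta and biotinylated RUNX1, 15 min with compound, then 90 min with nickel plus streptavidin beads. Signal read in AlphaScreen mode.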
hERG WT inh: qHTS for Inhibitors of KCHN2 3.1: Wildtype qHTS. 0.37% of 340,000 active. U2OS, BacMam KCNH2, thallium flux FluxOr; hits give low values. activity change, % at 1.84 µM;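 active means maximum activity change below -70%; inconclusive means maximum activity change between -70% and -50%; inactive means maximum activity change above -50%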; further: on the % scale 0 is the no-effect control and ±100 the full control effect
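U2OS cells were transduced with wild-type KCNH2 virus (2.03 x 10^8 / mL) for 4 h at room temperature, then cultured overnight at 37 C. Thallium flux was read with FluxOr dye. Rate constants were normalized to DMSO controls.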
* = called active by the depositor; ? = inconclusive; / = no result shown. Unless noted, the call rests on the fitted dose curve; in most records, active means well fitted curve in the direction sought with a large enough effect; inconclusive means small, poorly fitted or top-dose-only effect, or another doubt; inactive means no such curve, though single readings can be large; an effect the other way counts as inactive or inconclusive.

SMILES	VDR inhibitor	KCNH2 3.1 inh	PLK1 PBD inh	MBNL1 CUG block	CBFb-RUNX1 inh	hERG WT inh
CC1(C)Cc2c(cnn2-c2cccc(F)c2)C(NC(=O)CCN2CCCC2=O)C1 (stereo unspecified)	-22%	/	-13%	10%	/	17
N#Cc1cccc(NC(=O)Cn2cnc(S(=O)(=O)N3CCCC3)c2)c1	-3%	-2	-9%	25%	/	0
CCOC(=O)Nc1cccnc1Sc1ccc(Cl)cc1	-3%	10	-26%	/	/	5
CC(C)(C)S(=O)(=O)/C(C#N)=N/Nc1ccc(S(C)(=O)=O)cc1	-4%	-29	21µM*	7%	7%	-7
COc1cc([C@@H]2c3cc4c(cc3[C@H](O)[C@H]3COC(=O)[C@@H]23)OCO4)cc(OC)c1OC	1%	/	/	/	/	/
O=C(C1CC1)N(CCN(Cc1ccccc1)C(=O)C1CC1)Cc1ccccc1	-8%	0	27µM*	2%	1%	-14
CC(=O)c1ccc(NC(=O)C2CC2c2ccccc2)cc1 (stereo unspecified)	-6%	3	?	/	/	1
O=[N+]([O-])c1cc(Br)c(Nc2ccccc2)c([N+](=O)[O-])c1	?	2	30µM*	?	/	-9
COc1cc(NC(=O)c2cc3nc(-c4ccccc4)cc(-c4ccccc4)n3n2)cc(OC)c1OC	6%	-73*	-15%	-8%	5%	-5
O=C(O)[C@H](Cc1ccccc1)N1C(=O)c2c(Cl)c(Cl)c(Cl)c(Cl)c2C1=O	?	9	27µM*	13%	/	3
COc1cc(/C=C2/C(C)=C(C#N)c3nc(N)c(C#N)c(C)c32)ccc1OCC(=O)O	7%	-12	24µM*	?	-23%	1
COC(=O)c1sccc1NC(=O)c1cccnc1	-3%	-1	27µM*	1%	-2%	1
c1ccc(-c2c(-c3ccccc3)n(Cc3ccco3)c3ncnc(NCCCn4ccnc4)c23)cc1	8%	/	?	-9%	/	13
COc1cccc(NC(=O)c2sc3ncn(CC(=O)N4CCN(c5ccccn5)CC4)c(=O)c3c2C)c1	25µM*	13	13µM*	12%	/	8
CCc1ccc(NC(=O)Cn2c(=O)n(CCC(C)C)c(=O)c3cccnc32)cc1	-4%	/	/	/	/	/
NS(=O)(=O)c1ccc(NC(=O)CN2CCN(S(=O)(=O)/C=C/c3ccccc3)CC2)cc1	-16%	-3	-3%	5%	-3%	18
CCOc1ccc(/C=C2/C(=N)N3OC(C)=CC3=NC2=O)cc1OC	?	10	21µM*	-3%	2%	5
CCOC(=O)C1=C(N)OC2=C(C(=O)CC(C)(C)C2)C1c1ccoc1 (stereo unspecified)	-1%	4	21µM*	11%	8%	-1
CCc1nnc(NC(=O)c2ccc(S(=O)(=O)N(CC(C)C)CC(C)C)cc2)o1	-20%	-6	-7%	-10%	0%	-3
Cc1ccc(NC(=O)C(=O)c2cc(C)n(-c3ccc(F)cc3)c2C)cc1C	0%	/	/	/	/	/
COc1cccc(-c2sc3ccccc3c2-c2ccc(OCCN3CCCC3)cc2)c1	-11%	-9	-8%	/	/	18
O=C(O)CCS(=O)(=O)c1nc(-c2cccs2)cc(C(F)(F)F)n1	?	1	?	11%	3%	-1
O=C(COC(=O)c1cncc(Br)c1)Nc1nnc(-c2ccccc2)o1	7%	17	-26%	/	/	-72*
CCOC(=O)C1(CCCc2ccccc2)CCN(CCCn2cccn2)CC1	-5%	-111*	-9%	2%	8%	-131*
O=C(CSc1nnc(-c2cccnc2)n1CCN1CCCCC1)Nc1cccc(Cl)c1	3%	-87*	-4%	?	-1%	8
